Hits are enriched below; roughly 3.2% of the tested compounds scored in any of these assays.
RGS12 GoLoco inh = blocks human Gai1 binding to RGS12 GoLoco peptide, red readout. AID 880. Potency, µM (top dose mostly 61.6 µM), without a hit: top-dose activity, negative = inhibition, hits mostly inhibitors. actives 0.44% (n = 230,000). P63096. Gai1:RGS12 GoLoco peptide FP, rhodamine, 10 min; active means well fitted inhibition curve with a large enough effect, not every such curve was filed as active; inactive means no such curve, though single readings can be large or run the other way; further: nearly all actives have a fitted effect of over 30% in size
Target sequence (P63096 whole entry, looked up): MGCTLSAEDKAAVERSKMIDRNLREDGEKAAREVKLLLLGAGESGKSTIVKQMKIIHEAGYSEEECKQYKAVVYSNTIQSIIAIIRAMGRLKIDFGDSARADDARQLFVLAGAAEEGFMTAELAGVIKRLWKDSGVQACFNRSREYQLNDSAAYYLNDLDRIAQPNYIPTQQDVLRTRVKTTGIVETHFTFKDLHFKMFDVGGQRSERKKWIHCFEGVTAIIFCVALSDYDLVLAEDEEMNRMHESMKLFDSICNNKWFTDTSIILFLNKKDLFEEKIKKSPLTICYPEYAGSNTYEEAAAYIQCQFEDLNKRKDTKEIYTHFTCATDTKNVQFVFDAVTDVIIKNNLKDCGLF
TRb-SRC2 inh = disrupts binding of human TR beta to SRC2. TRbeta-SRC2 peptide binding, fluorescence polarization; receptor liganded with 1 µM T3. actives 0.065% (n = 280,000). P10828. Potency, µM (titrated, usually from 106 µM), inactives show at the highest dose activity change, negative = inhibition, usual class: inhibitors;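 further: plate controls were bound peptide for no effect and peptide without receptor for full effect; nearly all actives have a fitted effect of over 50% in size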
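Quantitative HTS by FP: 0.6 uM TRb LBD, 20 nM labeled SRC2 20-mer, 1 uM T3, 5% DMSO; 5 hr ambient incubation; % activity per concentration and potencies from concentration series.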
Tau fibril FP = inhibitors of human tau fibril formation | P10636 | K18 P301L tau heparin fibrillization, Alexa594 FP, 6 h | Potency, µM (titrated, usually from 57.7 µM), inactives show at the top dose activity, negative = inhibition, hits mostly inhibitors | actives 0.39% (n = 280,000) | AID 1468; further: nearly all actives have a fitted effect of over 55% in size
Target sequence (P10636 561-689 P618L limits assumed): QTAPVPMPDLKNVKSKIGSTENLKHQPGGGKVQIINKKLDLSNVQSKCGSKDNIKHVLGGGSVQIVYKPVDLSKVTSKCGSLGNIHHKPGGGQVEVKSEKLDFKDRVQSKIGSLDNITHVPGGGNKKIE
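Heparin (20 uM) drove fibril formation of recombinant tau K18 P301L, 15 uM unlabeled with 0.24 uM Alexa 594 label, for 6 hr at 37 C in 100 mM sodium acetate pH 7. Fluorescence polarization (555/632 nm) read 1 hr after 30 uM ThT.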
Tau ThT inhib = tau fibrillization inhibition (ThT binding). P10636. recombinant tau K18 P301L, heparin-induced fibrillization, ThT fluorescence. Potency, µM (titrated, usually from 57.4 µM), for inactives: top-dose activity, negative = inhibition, most hits filed as inhibitors. actives 2.1% (n = 270,000); further: nearly all actives have a fitted effect of over 55% in size
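Fibril formation assay: tau K18 P301L at 15 uM with trace Alexa 594 label, heparin inducer 20 uM, pH 7 sodium acetate buffer, 37 C for 6 hr; endpoint ThT signal.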
Tau fluor counter = counter-screen for tau fibril formation inhibitors; tau K18 P301L Alexa594 fluorescence, heparin fibrillization; Potency, µM (series often up to 57.7 µM), inactives show at the highest dose activity change, negative = decrease; actives 0.93% (n = 280,000); further: nearly all actives have a fitted effect of over 55% in size
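Human tau K18 P301L (15 uM unlabeled, 0.24 uM Alexa 594-labeled) in 100 mM sodium acetate pH 7 with 20 uM heparin, 6 hr at 37 C. ThT 30 uM added, 1 hr ambient; Alexa 594 FP and total fluorescence read at 555/632 nm.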
TexasRed fluor = counter-screen for TRb-SRC2 inhibitors: fluorescence interference. TRb/SRC2 Texas Red total fluorescence interference. Potency, µM (series often up to 106 µM), without a hit: at the top dose fluorescence change, negative = quenching. actives 0.29% (n = 280,000); active means well fitted curve in either direction with a large enough effect; inconclusive means small, poorly fitted or top-dose-only effect
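Human TRβ ligand-binding domain (0.6 uM) and Texas Red SRC2 peptide (20 nM) in Tris buffer with 1 uM T3 and 5% DMSO were incubated with pinned compound for 5 hr at ambient temperature. Total fluorescence was computed as S + 2P (555/632 nm).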
* marks the source's active call; other numbers are inactive results; ? = inconclusive; . = not tested or not shown; [ ] = dose if it differs, or a comment. Unless noted, the call rests on the fitted dose curve; in most records, active means well fitted curve in the direction sought with a large enough effect; inconclusive means small, poorly fitted or top-dose-only effect, or another doubt; inactive means no such curve, though single readings can be large; an effect the other way counts as inactive or inconclusive. Unless noted, on the % scale 0 is the no-effect control and ±100 the full control effect; potency means the concentration at half of the fitted maximal effect.

SMILES | RGS12 GoLoco inh | TRb-SRC2 inh | Tau fibril FP | Tau ThT inhib | Tau fluor counter | TexasRed fluor
O=C(O)CCN1C(=O)/C(=C\c2ccc(-c3nc4ccccc4s3)o2)SC1=S | 23% | -2% | -16% | 2µM* | -28% | -1%
S=C(NNc1cccc(Cl)c1)NC1CCCCC1 | 14% | 0% | ? | 25µM* | -28% | 1%
COc1ccccc1/C=C/C=N/n1c(-c2n[nH]c3c2CCC3)n[nH]c1=S | 8% | 0% | -10% | ? | ? | -2%
COc1ccc(S(=O)(=O)Nc2nc3ccccc3nc2Nc2ccc3c(c2)OCO3)cc1 | 12% | -6% | 3% | ? | ? | 4%
COc1ccc(NC(=O)C(CC(C)C)NC(=O)C2CCCCC2)cc1 (stereo not drawn) | . | -9% | -2% | -5% | -14% | -2%
O=C1C(Nc2ccccc2)=CC(=O)c2ncccc21 | 0% | 4% | ? | 14µM* | ? | -9%
CCOc1ccc(C2C(C#N)=C(N)SC(N)=C2C#N)c(OCC)c1 | 20% | 5% | ? | ? | ? | -2%
Nc1c(C(=O)c2ccccc2)sc(Nc2ccc(Cl)c(Cl)c2)c1C(=O)Nc1ccccc1 | . | 8% | -13% | 20µM* | ? | -1%
O=c1ccsn1Cc1ccccc1 | -10% | 1% | 14µM* | 10µM* | -17% | -3%
COc1ccc(NC(=O)Cn2c(SCc3cc(C)ccc3C)nc3ccncc32)c(OC)c1OC | . | 1% | -8% | ? | 8.9µM*[quencher] | -1%
C=CCN1C(=CCO)[C@H]2C[C@H]3[C@@H]1CC[C@@]31c3ccccc3N3C=C4[C@@H]5N(/C=C/2[C@H]31)c1ccccc1[C@]51CC[C@H]2[C@H]1C[C@@H]4/C(=C/CO)N2CC=C | 5%[21.6 µM] | 0%[53 µM] | . | . | . | -2%[53 µM]
Cc1cccc(OCC(=O)N(Cc2ccc(N(C)C)cc2)Cc2ccco2)c1C | . | -26%[53 µM] | 10% | ? | ? | 0.45µM*[quencher]
O=C1C(=C(O)c2ccccc2)C(=O)c2ccccc21 | -7% | -19% | ? | ? | -22% | 0%
Cc1nc(N2CCOCC2)c2c(C(=O)N3CCN(c4cc(Cl)ccc4C)CC3)c(C)oc2n1 | . | -4% | 5% | -10% | 0% | -1%
COc1ccc(OC)c(NC(=O)c2cc3cccc(OC)c3oc2=O)c1 | . | -2% | 8% | -8% | -4% | 3%
COCCNC(=O)Nc1ccc2nc(-c3cccs3)c(-c3cccs3)nc2c1 | 21% | 1% | 16µM* | ? | 16µM*[quencher] | -1%
CN(C)/C=C1/C(=O)N(c2ccc([N+](=O)[O-])cc2)N=C1c1ccccc1 | 3% | 8% | -11% | 22µM* | ? | -11%
CCN(CC)c1cc(C)c2cc(NC(=O)/C=C/c3ccccc3Cl)ccc2n1 | . | 11% | 9% | 3.5µM* | 7.9µM*[quencher] | -2%
Cc1ccc([N+](=O)[O-])cc1NC(=O)c1ccc(-c2ccccc2)cc1 | 0% | 5% | -3% | -14% | -13% | -4%
COc1ccc(-c2cn[nH]c2-c2ccc(OCc3ccccc3)cc2O)cc1 | 5% | 0% | ? | -14% | 6.3µM*[quencher] | -5%
O=C(Nc1cccc(Cl)c1Cl)c1cc(S(=O)(=O)N2CCC3(CC2)OCCO3)ccc1F | . | -5% | ? | -7% | ? | -2%
Cc1ccc(C2=Nc3ccccc3N=C(C(Cl)Cl)C2)cc1 | 9% | 4% | -14% | ? | -18% | 0%
Cc1ccc(C(=O)CSC2=C(C#N)C(c3ccco3)C3=C(CC(C)(C)CC3=O)N2)cc1 (stereo not drawn) | 5% | 8% | 8% | ? | -23% | -2%
CCCC(=O)OCCNc1cc(Sc2nc3ccccc3[nH]2)c2nonc2c1[N+](=O)[O-] | -11% | 1% | -2% | ? | -28% | 2%
CCCCCCCC/C=C\CCCCCCCC(=O)N[C@H](CO)Cc1ccc(O)cc1 | . | -1% | . | . | . | -6%
SMILES | RGS12 GoLoco inh | TRb-SRC2 inh | Tau fibril FP | Tau ThT inhib | Tau fluor counter | TexasRed fluor
CSc1nc2ccc(NS(=O)(=O)c3ccccc3F)cc2s1 | -4% | -4% | 3% | -5% | -11% | -4%
Cc1ccc(C)c(-n2c(CCC(=O)O)ccc2-c2ccc(Cl)cc2)c1 | . | 4% | -4% | -17% | -6% | 0%
CCOc1ccc(/C=C2\SC(=S)N(NS(=O)(=O)c3ccccc3)C2=O)cc1OC | 9% | 4% | 8% | 14µM* | -6% | -4%
C[C@H](CN(C)C)C(O)(c1ccccc1)c1ccccc1 | 1%[14.2 µM] | . | . | . | . | .
O=C1c2ccccc2-c2c1cccc2C(=O)N1CCCCC1 | 9% | 3% | -3% | -11% | -12% | -2%
C[N+](C)(C)CCOC(=O)C1(c2ccccc2)CCCC1 | 7.1µM* | -5% | 1% | -10% | -9% | 0%
O=C(CSc1nnc(-c2cccnc2)o1)c1cc2ccccc2oc1=O | 16% | -6% | 2% | ? | -21% | -2%
CCOc1ccc2nc(N3C(=O)/C(=C/c4ccccc4)NC3=S)sc2c1 | . | 2% | ? | 3.5µM* | ? | -5%
C1=C(CCNc2ncnc3c2[nH]c2ccccc23)CCCC1 | 40% | -5% | -5% | ? | 16µM*[quencher] | ?
Cc1[nH]c(N=Nc2ccccc2)nc1N=Nc1ccccc1 | 10% | 2% | -1% | 3.5µM* | ? | -4%
CCN(CC)c1ccc(/C=N/NC(=O)c2ccc3nc[nH]c3c2)c(O)c1 | -1% | 1% | 3% | . | 14µM*[quencher] | -8%
FC(F)(F)c1ccc(Cl)c(Cl)c1 | . | 5%[201 µM] | . | . | . | 3%[201 µM]
NC(=O)CC(NC(=O)Cc1cccc2ccccc12)c1ccc(N2CCN(c3ccccc3)CC2)c([N+](=O)[O-])c1 (stereo not drawn) | 1% | 6% | 1% | ? | ? | -2%
COn1c2c(c3c4no[n+]([O-])c4ccc31)CCCC2 | 14% | 10% | 2% | ? | -17% | 0%
Cc1[nH][nH]c(=O)c1N=Nc1ccc(Cl)cc1 | 5% | 0% | 0% | 8.9µM* | -15% | -6%
O=C(O)CCCN1C(=O)/C(=C\c2ccco2)SC1=S | 43% | -6% | ? | 22µM* | -29% | -7%
Cc1ccc(-c2nc3ccc([N+](=O)[O-])cc3[nH]2)cc1 | 9% | 0% | 2% | ? | ? | 4%
CCC(=O)OCCNc1cc(SCCC(=O)OC)c2nonc2c1[N+](=O)[O-] | -11% | -1% | ? | 7.9µM* | ? | ?

Compound activity: PubChem BioAssay, National Center for Advancing Translational Sciences (NCATS)
